Only some compounds are listed: those with a hit (about 1.5% of all), similar ones and a draw of the others.
Eya2 phos inh: qHTS Assay for Inhibitors of the Phosphatase Activity of Eya2. Potency, µM (series often up to 76.9 µM), actives largely listed as inhibitors. 330,000 compounds, 0.006% hits. recombinant Eya2, OMFP fluorescence dephosphorylation (OMFP is methylfluorescein phosphate). AID 488837, 2010
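Eya2 protein (added as 0.2 uM solution) was preincubated with compound for 10 min at ambient temperature in 50 mM HEPES pH 7.5, 50 mM NaCl, 5 uM MgCl2, 0.05% BSA, 1 mM DTT. OMFP (added at 50 uM) then reacted 10 min; fluorescence read at 485/525 nm.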
CtBP-E1A blk: qHTS Assay for Inhibitors of the CtBP/E1A Interaction; CtBP / adenovirus E1A interaction (AlphaScreen); AlphaScreen GST-E1A/His-CtBP binding, 1536-well; hits give low values; activity change, % (no concentration beside the values); 340,000 compounds, 0.49% hits; AID 651724, 2012; in the data active = activity change below about -65%; inconclusive = mostly about -30% to -63%
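Protein mix (5X: 125 nM each GST-E1A, His-CtBP) was incubated with pinned compound 2 h at 37 deg C in dark, in 50 mM Tris pH 8.0 buffer with 300 mM NaCl. Glutathione donor and nickel acceptor beads followed; AlphaScreen signal read after 1 h.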
TrxR1 substrate: qHTS Assay for Substrates of Mammalian Selenoprotein Thioredoxin Reductase 1 (TrxR1): qHTS; purified TrxR1 substrate turnover, NADPH consumption readout; Potency, µM (highest dose often 114 µM); 390,000 compounds, 0.01% hits; AID 588456, 2011; note: nearly all actives have a fitted effect of over 50% in size
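Rat TrxR1, dispensed at 90 nM, was prereduced with 400 uM NADPH (final) for 5 min at ~22 deg C, then incubated with compound 15 min before 400 uM selenite. A first-read NADPH fluorescence drop versus no-compound background flagged substrates.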
Six1-Eya2 inh: qHTS Assay for Inhibitors of the Six1/Eya2 Interaction | 360,000 compounds, 0.56% hits | AID 651725, 2012 | activity change, % (concentration not given with the values) | AlphaScreen GST-Six1/His-Eya2 binding, biochemical; hits give low values; in the data active = activity change below about -65%; inconclusive = mostly about -30% to -63%
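AlphaScreen with GST-Six1 and His-Eya2 (5X mix: 250 nM and 500 nM), glutathione donor and nickel acceptor beads; buffer 50 mM Tris pH 8.0, 300 mM NaCl, 1 mM TCEP; 1 h at 37 C in the dark.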
TrxR1 inh-1: qHTS Assay for Inhibitors of Mammalian Selenoprotein Thioredoxin Reductase 1 (TrxR1): qHTS; Thioredoxin reductase 1, cytoplasmic (Rattus norvegicus), O89049; recombinant rTrxR1, NADPH fluorescence consumption, selenite substrate; Potency, µM (doses to about 114 µM), most hits filed as inhibitors; 390,000 compounds, 1% hits; AID 588453, 2011; note: nearly all actives have a fitted effect of over 65% in size
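Rat TrxR1 (90 nM in the dispensed reagent) was pre-reduced with 400 uM NADPH for 5 min at room temperature, then incubated with compound for 15 min. After 400 uM selenite was added, NADPH fluorescence (Ex 340/Em 450 nm) was followed for 8 min.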
GALK inhibitor: qHTS Assay for Inhibitors of Human Galactokinase (GALK); P51570; Potency, µM (highest dose often 57.5 µM), most hits filed as inhibitors; Purified GALK, Kinase-Glo residual ATP luminescence; 270,000 compounds, 0.007% hits
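Compounds were pin-transferred into ATP buffer (35 uM final), then GALK plus galactose (5 nM, 100 uM final) was added. After 1 h at room temperature, Kinase-Glo Plus was added and luminescence read after 10 min.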
TRb-SRC2 inh: Protein Interaction Secondary Assay for Inhibitors of the Interaction of Thyroid Hormone Receptor and Steroid Receptor Coregulator 2, Alpha Screen; AlphaScreen TRb LBD-SRC2 peptide binding, luminescence; AID 2444, 2010; shares compounds with TrxR1 inh-1; 30 compounds, 50% hits; Potency, µM; calls by dose curve
HepG2 viability: Cell Viability Secondary Assay for Inhibitors of the Interaction of Thyroid Hormone Receptor and Steroid Receptor Coregulator 2. AID 2447, 2010. shares compounds with TrxR1 inh-1. 40 compounds, 50% hits. Potency, µM. HepG2 viability, ATP luminescence (CellTiter-Glo), 72 h; calls by dose curve
AR SRC2 FP: Androgen Receptor Selectivity Assay for Inhibitors of the Interaction of Thyroid Hormone Receptor and Steroid Receptor Coregulator 2; AR-LBD Tx-SRC2-3 fluorescence polarization, 3 h; calls only; shares compounds with TrxR1 inh-1; 25 tested, under 10 active; call rule not given here
PPARg-DRIP2 inh: PPAR gamma Selectivity Assay For Inhibitors of the Interaction of Thyroid Hormone Receptor and Steroid Receptor Coregulator 2. 25 tested, under 10 active. Potency, µM. PPARg LBD / Texas Red DRIP-2 peptide, fluorescence polarization, 3 h. AID 2449, 2010. shares compounds with TrxR1 inh-1; calls by dose curve
VDR SRC2 FP: Vitamin D Receptor Selectivity Assay for Inhibitors of the Interaction of Thyroid Hormone Receptor and Steroid Receptor Coregulator 2. 25 tested, under 10 active. shares compounds with TrxR1 inh-1. VDR LBD/SRC2-3 peptide, fluorescence polarization, 3 h. Potency, µM; calls by dose curve
TRb SRC2 FluoFP: Secondary Confirmation Assay for Inhibitors of the Interaction of Thyroid Hormone Receptor and Steroid Receptor Coregulator 2, Fluorescein Fluoroprobe. 20 tested, under 10 active. Potency, µM. shares compounds with TrxR1 inh-1. TRb LBD / fluorescein-SRC2 peptide, fluorescence polarization; call rule not given here
GR inh: qHTS Assay for Inhibitors of Mammalian Selenoprotein Thioredoxin Reductase 1 (TrxR1): Counterassay in Glutathione Reductase (GR); shares compounds with TrxR1 inh-1; purified GR, DTNB reduction absorbance 405 nm kinetic; activity change, negative = inhibition, % at 57.1 µM; 55 tested, under 10 active; AID 652020, 2013
Target sequence (P00390 whole entry, looked up): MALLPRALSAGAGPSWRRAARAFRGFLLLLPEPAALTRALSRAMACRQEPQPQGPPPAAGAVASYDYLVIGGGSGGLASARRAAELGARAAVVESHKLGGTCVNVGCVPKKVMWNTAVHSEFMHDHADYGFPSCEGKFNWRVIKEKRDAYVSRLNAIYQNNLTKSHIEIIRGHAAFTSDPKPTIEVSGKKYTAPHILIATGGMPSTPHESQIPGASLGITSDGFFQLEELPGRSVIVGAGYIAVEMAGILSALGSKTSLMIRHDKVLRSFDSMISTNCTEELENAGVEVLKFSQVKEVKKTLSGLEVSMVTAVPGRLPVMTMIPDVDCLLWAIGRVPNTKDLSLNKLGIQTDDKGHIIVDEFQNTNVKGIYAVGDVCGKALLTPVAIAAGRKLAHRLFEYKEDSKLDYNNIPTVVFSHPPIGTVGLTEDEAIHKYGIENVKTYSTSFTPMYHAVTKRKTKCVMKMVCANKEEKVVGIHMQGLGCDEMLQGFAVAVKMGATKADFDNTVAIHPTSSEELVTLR
TrxR1 inh-2: qHTS Assay for Inhibitors of Mammalian Selenoprotein Thioredoxin Reductase 1 (TrxR1): Hit Validation in Primary Screen. shares compounds with TrxR1 inh-1. recombinant TrxR1, NADPH fluorescence consumption, selenite substrate. Potency, µM, usual class: inhibitors. 55 compounds, 50% hits. AID 652023, 2013
TrxR1 insulin MOA: qHTS Assay for Inhibitors of Mammalian Selenoprotein Thioredoxin Reductase 1 (TrxR1): Insulin MOA Assay; shares compounds with TrxR1 inh-1; TrxR1 Trx-coupled insulin reduction, NADPH absorbance 340 nm; Potency, µM; 55 compounds, 20% hits; AID 652037, 2013;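 active = compounds with a measured potency under 100 micromolar; inconclusive = filed, but no rule given; inactive = potency at or above that, or unmeasurable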
TrxR1 inh-3: qHTS Assay for Inhibitors of Mammalian Selenoprotein Thioredoxin Reductase 1 (TrxR1): DTNB Assay; 55 compounds, 90% hits; AID 652256, 2013; shares compounds with TrxR1 inh-1; Potency, µM; purified TrxR1, DTNB reduction, A412;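 active = a half-inhibiting concentration could be measured and was below 100 µM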
A number is an active result; 0 = inactive; ? = inconclusive; - = no result given; [ ] = another dose, or the depositor's remark. Unless noted, calls come from the whole dose curve; as a rule, active = well fitted curve in the direction sought with a large enough effect; inconclusive = small, poorly fitted or top-dose-only effect, or another doubt; inactive = no such curve, though single readings can be large; an effect the other way counts as inactive or inconclusive.

SMILES	Eya2 phos inh	CtBP-E1A blk	TrxR1 substrate	Six1-Eya2 inh	TrxR1 inh-1	GALK inhibitor	HepG2 viability	GR inh	TrxR1 inh-2	TrxR1 insulin MOA	TrxR1 inh-3	others
CCOc1ccc2oc(=O)cc(CN3CCN(c4cc(C)ccc4C)CC3)c2c1	-	-	0	-	0	-	-	-	-	-	-
CC1CCCCN1C(=O)COC(=O)c1ccc(S(C)(=O)=O)c([N+](=O)[O-])c1 (stereo not given)	-	-	0	-	10µM	-	22µM	-	-	-	-	TRb-SRC2 inh=19µM;AR SRC2 FP=0;PPARg-DRIP2 inh=0;VDR SRC2 FP=0;TRb SRC2 FluoFP=9.1µM
COc1ccc2c(c1)c1c(c(=O)n(-c3ccccc3C)c(=O)n1CC(N)=O)n2C	-	-	0	-	0	-	-	-	-	-	-
CS(=O)(=O)c1ccc(C(=O)OC(C(=O)NC2C3CC4CC(C3)CC2C4)c2ccccc2)cc1[N+](=O)[O-] (stereo not given)	-	-	-	-	-	-	10µM	-	-	-	-
Cc1ccc(C)c(-c2cc(C(=O)Nc3cccnc3)c3ccccc3n2)c1	0	0	0	0	0	0	-	-	-	-	-
O=C(CS(=O)(=O)c1cccc2nsnc12)Nc1ccc(F)cc1	-	-	0	-	0	-	-	-	-	-	-
CCCC1CCN(C(=O)COC(=O)c2ccc(S(C)(=O)=O)c([N+](=O)[O-])c2)CC1	-	-	-	-	-	-	6.6µM	-	-	-	-
Cc1cc(C)n2c(=O)c3ccc(Cl)cc3nc2c1C#N	0	0	0	0	0	0	-	-	-	-	-
CS(=O)(=O)c1ccc(C(=O)OCC(=O)N2CCC(Cc3ccccc3)CC2)cc1[N+](=O)[O-]	-	-	-	-	-	-	9µM	-	-	-	-
CN1c2ccccc2N(C)C1(C)c1cccc2ccccc12	0	0	0	?	50µM	0	-	0	?	0	4.4µM
O=c1c(Cl)c(Cl)cnn1Cc1nnc(-c2ccc(Cl)cc2)o1	0	0	0	0	7.1µM	0	-	0	8.4	0	3.4µM
Cc1cc(C)c2nccc(/C=C/c3ccc(N(C)C)cc3)c2c1	-	-	0	-	0	-	-	-	-	-	-
Cc1ccc(CNC(=O)c2cn(C)c(=O)c3c2c2ccccc2n3C)o1	0	0	0	0	16µM	0	-	0	?	0	1.5µM
CCOC(=O)C1CCN(C(c2ccccn2)c2c(C)[nH]c3ccccc23)CC1 (stereo not given)	0	0	0	0	2.5µM	0	-	0	1.5	0	0.19µM
O=C1C=CC(=Nc2cccc3c2C(=O)c2ccccc2-3)O1	-	0	0	0	0[2.29 µM]	-	-	-	-	-	-
CS(=O)(=O)c1ccc(C(=O)NCC(=O)NC2C3CC4CC(C3)CC2C4)cc1[N+](=O)[O-] (stereo not given)	-	-	-	-	-	-	22µM	-	-	-	-	TRb-SRC2 inh=3.8µM;AR SRC2 FP=0;PPARg-DRIP2 inh=0;VDR SRC2 FP=0

Assay outcomes deposited in PubChem BioAssay by National Center for Advancing Translational Sciences (NCATS).
